The text below walks through data of PubChem BioAssay.

Calls of active or inactive are those of the source.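 Rule for the calls, unless noted: active = inhibition at or above 50% at 10 µM; inactive = inhibition below 50%.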

A short description of assay [1]: inhibitors of TNFa-induced NFkB p65 translocation, primary screen, imaging, HUVEC, MLSMR starter and 10KST1 sets (AID 438;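 active = inhibition above 20% together with a positive visual image hit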;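 note: compound added about 3h40 before a 20 min TNFalpha stimulation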;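 for inhibition: signal is the nuclear over cytoplasmic p65 intensity ratio per well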). The conditions noted are these: HUVEC TNFa-induced p65 nuclear translocation; cell count: measured here: nuclei count (cytotoxicity indicator), at 2.08 µM; inhibition: at 2 µM, stronger effect = higher value, 0% TNFa-plus-vehicle, 100% no-TNFa wells.
A short description of assay [2]: reduction of polyQ htt aggregates in cells – imaging, exon1htt(103Q)mCFP cells, high-content imaging, primary screen (AID 483;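 active = visual image review flags a hit and inhibition of aggregation exceeds 20%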;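 note: compound exposure lasted 3 days before fixation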;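 for nuclei count: percent of the per-plate median nuclei count of sample wells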). The conditions noted are these: exon1htt(103Q)mCFP cell line, aggregate imaging, at 2 µM; inhibition of aggregation: stronger effect = higher value; nuclei count: measured here: cell count, toxicity.
Assay [3] is described as follows: endothelial E-selectin expression blockers – imaging, HUVEC, immunofluorescence, MLSMR starter and 10KST1 sets, primary screen (AID 487;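 active = visually confirmed hit in the image check and inhibition above 20%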;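 for inhibition: signal is fraction of cell area covered by stained E-selectin grains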;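 for nuclei count: 100% = median nuclei count of all wells on the same plate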). The note with it: HUVEC TNFalpha-induced E-selectin immunofluorescence imaging, at 2 µM; inhibition: stronger effect = higher value; nuclei count: measured here: cell number, toxicity.
Assay [4] addresses Voltage-gated potassium channel subunit beta-2 (Rattus norvegicus) (UniProt P62483). Nature of the assay: inhibitors of rat Kvbeta2 reductase activity – biochemical, NADPH fluorescence, primary screen (AID 622;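 active = fluorescence slope higher than the sample average by over 3 SD, cut at about -0.22 in these data, passing the limit was not always enough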;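 note: slope of raw intensity against log time taken from 70 to 1610 s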). The note with it: recombinant KvBeta, 4-cyanobenzaldehyde reduction, at 10 µM, stronger effect = higher value.
Assay [5] has the same target. The assay can be described thus: enhancers of rat Kvbeta2 NADPH turnover – biochemical, NADPH fluorescence, primary screen (AID 623;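 active = NADPH fluorescence slope more negative than the mean of all samples by about 3 SD, 99.7% confidence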;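 note: fluorescence intensity change per second fitted from 20 to 320 s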). The note with it: Recombinant KvBeta, NADPH fluorescence decrease slope, 10 min; at 10 µM; stronger effect = lower value.
The target of assay [6] is Alpha-2C adrenergic receptor (Homo sapiens) (UniProt P18825). Nature of the assay: compounds altering alpha2C-coupled GIRK flux – cell-based, HEK293 alpha2C/GIRK1/2, thallium flux, primary screen (AID 624;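 active = fluorescence slope after compound addition differing from the mean of all screened samples at 99.7% confidence, in either direction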;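 note: slope of fluorescence ratio to pre-addition baseline per second over 15 to 24 s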). The conditions noted are these: thallium flux BTC fluorescence, at 10 µM, actives lie on both sides.
Sequence of Alpha-2C adrenergic receptor (Homo sapiens) (P18825 whole entry, looked up): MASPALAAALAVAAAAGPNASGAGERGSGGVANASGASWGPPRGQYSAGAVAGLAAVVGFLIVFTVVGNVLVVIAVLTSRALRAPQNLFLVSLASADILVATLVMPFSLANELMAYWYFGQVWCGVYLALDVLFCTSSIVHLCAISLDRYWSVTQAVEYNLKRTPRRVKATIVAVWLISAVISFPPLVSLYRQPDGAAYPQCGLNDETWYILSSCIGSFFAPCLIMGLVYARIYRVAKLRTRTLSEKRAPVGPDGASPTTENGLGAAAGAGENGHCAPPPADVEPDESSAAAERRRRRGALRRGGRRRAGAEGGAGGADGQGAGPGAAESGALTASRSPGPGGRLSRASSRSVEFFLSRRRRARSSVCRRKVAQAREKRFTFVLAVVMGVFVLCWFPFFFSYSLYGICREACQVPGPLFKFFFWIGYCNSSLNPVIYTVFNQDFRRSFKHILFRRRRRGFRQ
Assay [7] in a line: blockers of RIG-like receptor reporter activation – cell-based, Sendai virus stimulus, luciferase, 10K MLSCN set, TLR/RLR signaling modifier project, primary screen (AID 602276).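 Note: firefly luciferase from ISG56 promoter only with Renilla not read in this screen; 0% = Sendai virus plus DMSO and 100% = medium plus DMSO without virus.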 The conditions noted are these: HEK293 RL24 IRF3 luciferase reporter, at 10 µM, stronger effect = higher value.
Assay [8] in a line: TLR3 IRF3 reporter activation blockers – cell-based, poly I:C stimulus, luciferase, 10K MLSCN set, primary screen (AID 602277;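 active = inhibition of the reporter signal at or above 50%; inactive = inhibition below 50%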). The note with it: HEK293-TLR3 RL24 IRF3 luciferase reporter, at 10 µM, stronger effect = higher value.

Sequence of Voltage-gated potassium channel subunit beta-2 (Rattus norvegicus) (P62483 whole entry, looked up): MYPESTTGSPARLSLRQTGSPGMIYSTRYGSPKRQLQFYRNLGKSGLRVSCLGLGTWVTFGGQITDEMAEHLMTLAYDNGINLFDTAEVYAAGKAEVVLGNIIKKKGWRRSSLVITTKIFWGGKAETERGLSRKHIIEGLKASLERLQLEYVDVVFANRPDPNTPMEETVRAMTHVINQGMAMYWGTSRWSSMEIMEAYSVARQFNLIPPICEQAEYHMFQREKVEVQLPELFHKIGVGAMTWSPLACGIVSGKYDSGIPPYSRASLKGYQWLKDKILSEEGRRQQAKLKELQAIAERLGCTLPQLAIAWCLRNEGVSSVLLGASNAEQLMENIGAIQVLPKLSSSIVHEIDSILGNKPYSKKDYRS

Regarding `CCOCCCNC(=O)C1CCN(S(=O)(=O)N(CC(C)C)CC(C)C)CC1`, the cell count in assay [1] is 689. The inhibition was -5.1% (inactive) in assay [1], -91.6% (inactive) in assay [3], 16.6% (inactive) in assay [7] and 19.9% (inactive) in assay [8]. Besides, the inhibition of aggregation in assay [2] was 17.3% (inactive). For the same compound, the nuclei count in assay [2] was found to be 79.1%; in assay [3] it was 100%. Also, the fluorescence slope in assay [4] was -0.503 (inactive). Also, the NADPH fluorescence slope in assay [5] was -5.5e-05 (inactive). In assay [6], the slope is 0.00467 (inactive).
In the case of `CCCCCCc1ccc(-c2ncc(N)cn2)cc1`, in assay [1], the cell count was 478. Further, the inhibition is 3.5% (inactive) in assay [1], -42.4% (inactive) in assay [3], -9.96% (inactive) in assay [7] and -78.9% (inactive) in assay [8]. The inhibition of aggregation in assay [2] is 26.5% (inactive). Further, the nuclei count in assay [2] was found to be 110%; in assay [3], 109%. Also, the fluorescence slope in assay [4] was -0.509 (inactive). Also, the NADPH fluorescence slope in assay [5] is 6.3e-06 (inactive). For the same compound, in assay [6], the slope was 0.00484 (inactive).
As for `Cc1cc(C)n(-c2nc3sc4c(c3c3nnc(SC(C)C)n23)CC(C)(C)OC4)n1`, the cell count in assay [1] came to 352. The inhibition was 8.5% (inactive) in assay [1], -22% (inactive) in assay [3], -16.9% (inactive) in assay [7] and -11.9% (inactive) in assay [8]. Moreover, the inhibition of aggregation in assay [2] is 2.2% (inactive). In addition, the nuclei count in assay [2] stood at 113%; in assay [3], 117%. Besides, the fluorescence slope in assay [4] was -0.455 (inactive). Besides, the NADPH fluorescence slope in assay [5] was 1.9e-05 (inactive). Further, the slope in assay [6] is 0.00472 (inactive).
As to `CCOC(=O)C1(C)NC(c2ccc(OC)c(OC)c2)C2C(=O)N(CC)C(=O)C21` (centres undefined), the cell count in assay [1] was 369. Further, the inhibition in assay [1] is -8.4% (inactive); in assay [3] it was -211% (inactive); in assay [7], 1.25% (inactive); in assay [8], 14.3% (inactive). In addition, the inhibition of aggregation in assay [2] is 29.1% (inactive). The nuclei count in assay [2] came to 105%; in assay [3], 182%. Also, the fluorescence slope in assay [4] was -0.598 (inactive). Besides, the NADPH fluorescence slope in assay [5] was -9.8e-06 (inactive). Besides, the slope in assay [6] was 0.00547 (inactive).
For the compound `O=C(NCc1cccs1)c1cc2c(s1)-c1ccccc1OC2`, the cell count in assay [1] came to 674. Besides, the inhibition was 1.6% (inactive) in assay [1], -49.2% (inactive) in assay [3], -42% (inactive) in assay [7] and -187% (inactive) in assay [8]. For the same compound, the inhibition of aggregation in assay [2] is -25.1% (inactive). Moreover, the nuclei count in assay [2] amounted to 98.2%; in assay [3] it was 108%. In addition, the fluorescence slope in assay [4] is -0.122 (inactive). Besides, the NADPH fluorescence slope in assay [5] was -3.3e-06 (inactive). Besides, the slope in assay [6] was 0.00728 (inactive).
Consider `COc1ccccc1Nc1ccc(C(=O)NC2CCCCC2)cn1`, for which the cell count in assay [1] was found to be 406. The inhibition in assay [1] is 1% (inactive); in assay [3] it was -13.6% (inactive); in assay [7], -10.5% (inactive); in assay [8], -22.4% (inactive). For the same compound, the inhibition of aggregation in assay [2] was 1.1% (inactive). The nuclei count in assay [2] stood at 108%; in assay [3] it was 110%. The fluorescence slope in assay [4] was -0.39 (inactive). The NADPH fluorescence slope in assay [5] is -5.7e-05 (inactive). In addition, the slope in assay [6] is 0.00711 (inactive).
Take `O=C(c1ccco1)N(Cc1cc2ccccc2[nH]c1=O)C1CCCCC1`: the cell count in assay [1] came to 312. Besides, the inhibition is 4.8% (inactive) in assay [1], -42.1% (inactive) in assay [3], -3.39% (inactive) in assay [7] and 6.38% (inactive) in assay [8]. The inhibition of aggregation in assay [2] was -13.6% (inactive). Moreover, the nuclei count came to 114% in assay [2] and 115% in assay [3]. The fluorescence slope in assay [4] was -0.617 (inactive). Also, the NADPH fluorescence slope in assay [5] was 2e-05 (inactive). In addition, the slope in assay [6] is 0.00525 (inactive).
For the compound `O=C(Cc1ccccc1)N1CCCC(c2nc(-c3cccs3)no2)C1` (centres undefined), the cell count in assay [1] turned out to be 731. For the same compound, the inhibition in assay [1] was -6.1% (inactive); in assay [3], -22.8% (inactive); in assay [7], -9.21% (inactive); in assay [8] it was 2.57% (inactive). Besides, the inhibition of aggregation in assay [2] was -15.1% (inactive). In addition, the figures for the nuclei count in assay [2] and in assay [3] were 89.6% and 121%, respectively. Also, the fluorescence slope in assay [4] was -0.475 (inactive). Moreover, in assay [5], the NADPH fluorescence slope is 1.1e-05 (inactive). The slope in assay [6] was 0.00636 (inactive).
For the compound `Cn1c(=O)c(=O)n(C)c2cc(S(=O)(=O)CCC(=O)N3CCOCC3)ccc21`, the cell count in assay [1] is 773. For the same compound, the inhibition in assay [1] is 0.9% (inactive); in assay [3], -79.8% (inactive); in assay [7] it was 8.53% (inactive); in assay [8], 5.94% (inactive). For the same compound, the inhibition of aggregation in assay [2] is 22.5% (inactive). In addition, the nuclei count came out at 93% in assay [2] and 113% in assay [3]. Also, in assay [4], the fluorescence slope is -0.569 (inactive). For the same compound, the NADPH fluorescence slope in assay [5] is -1.9e-06 (inactive). The slope in assay [6] was 0.00791 (inactive).
Consider `Cc1nnc(SCC(=O)Nc2ccc(Br)cn2)[nH]c1=O`, for which the cell count in assay [1] was 359. The inhibition in assay [1] was -8.5% (inactive); in assay [3], -43.2% (inactive); in assay [7] it was 15.8% (inactive); in assay [8], 5.27% (inactive). The inhibition of aggregation in assay [2] was 18.1% (inactive). Besides, the nuclei count in assay [2] was found to be 117%; in assay [3] it was 114%. In addition, the fluorescence slope in assay [4] is -0.426 (inactive). Further, the NADPH fluorescence slope in assay [5] was -1.1e-05 (inactive). The slope in assay [6] was 0.00432 (inactive).
Consider `COc1ccc(CCNC(=O)CSc2nncn2N)cc1OC`, for which the cell count in assay [1] is 641. Further, the inhibition is -3.2% (inactive) in assay [1], -29.4% (inactive) in assay [3], 12.1% (inactive) in assay [7] and 21.1% (inactive) in assay [8]. In assay [2], the inhibition of aggregation is 24.1% (inactive). Besides, the nuclei count in assay [2] came to 81.6%; in assay [3], 122%. Also, the fluorescence slope in assay [4] was -0.345 (inactive). Besides, in assay [5], the NADPH fluorescence slope was -1.6e-05 (inactive). In assay [6], the slope was 0.00364 (inactive).
`CCOC(=O)N1CCC(N(CCCOC)C(=O)Nc2ccc(CC)cc2)CC1`: in assay [1], the cell count came to 574. The inhibition in assay [1] was 2.2% (inactive); in assay [3], 12.1% (inactive); in assay [7], 4.87% (inactive); in assay [8], 9.22% (inactive). The inhibition of aggregation in assay [2] was -21.3% (inactive). Also, the values for the nuclei count in assay [2] and in assay [3] were 106% and 93.2%, respectively. Besides, the fluorescence slope in assay [4] is -0.531 (inactive). The NADPH fluorescence slope in assay [5] is -2.6e-05 (inactive). In addition, the slope in assay [6] was 0.00487 (inactive).
In the case of `O=C(CCSc1nc(-c2ccco2)cc(C(F)(F)F)n1)Nc1ccc2c(c1)OCO2`, the cell count in assay [1] is 429. In addition, the inhibition in assay [1] was 1.8% (inactive); in assay [3], -52.9% (inactive); in assay [7] it was -4.65% (inactive); in assay [8], -14.1% (inactive). The inhibition of aggregation in assay [2] is 30.3% (inactive). Moreover, the nuclei count was 95.1% in assay [2] and 161% in assay [3]. The fluorescence slope in assay [4] was -0.386 (inactive). Also, in assay [5], the NADPH fluorescence slope is 2.5e-05 (inactive). The slope in assay [6] was 0.00312 (inactive).
Turning to `O=C(O)C1CC=CCC1C(=O)Nc1cccc(C(=O)N2CCCCC2)c1` (centres undefined), in assay [1], the cell count was determined as 419. The inhibition is 6.1% (inactive) in assay [1], -158% (inactive) in assay [3], 0.562% (inactive) in assay [7] and -0.512% (inactive) in assay [8]. Also, the inhibition of aggregation in assay [2] is -11.9% (inactive). Moreover, the nuclei count in assay [2] came out at 109%; in assay [3] it was 115%. In addition, the fluorescence slope in assay [4] is -0.427 (inactive). The NADPH fluorescence slope in assay [5] was -4.3e-05 (inactive). Besides, in assay [6], the slope was 0.00595 (inactive).
